Data on 103 molecules can be found in PubChem BioAssay AID488857 (Sanford-Burnham Center for Chemical Genomics, 2010).

Structures are written as SMILES. The campaign covered roughly 1,400 compounds. About 560 (40%) were called active.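 The calls were made as follows: active = mean inhibition over duplicate tests at 10 µM above 50%; inactive = the rest.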 So high a share suggests a set chosen from earlier hits. The list shows a part of the results.

The test in a line: ASC/caspase-1 reporter retest in S. cerevisiae at one dose, specificity check for NALP1 project (AID 488857). The note with it: S. cerevisiae ASC/Caspase-1, beta-galactosidase luminescence, 24 h; at 10 µM; stronger effect = higher value.
The term inhibition denotes the drop in the measured response relative to a control, in per cent. In the case of `COc1ccccc1NC(=O)CCN1CCN(Cc2ccccc2)CC1`, the inhibition was 45.7% (inactive).

As for `CCCCOc1ccccc1NC(=O)c1ccco1`, the inhibition is 46.5% (inactive). Regarding `CCOc1ccc(C(=O)C(CCC(CN(C)C)C(=O)c2ccc(OCC)cc2)CN(C)C)cc1` (stereo not drawn), the inhibition was 63.5% (active). For `COc1ccc(-c2cn3cccnc3n2)cc1Br` the value was 78.9% (active); for `O=C(CCNc1n[nH]c(=O)[nH]c1=O)N/N=C/c1ccc(C(F)(F)F)cc1`, 23.2% (inactive); for `Cc1ccc(C(=O)CCC(=O)O)cc1`, 26.7% (inactive). In the case of `Cc1ncc(S(=O)(=O)c2ccccc2)c(-c2ccccc2Cl)n1` it was 7.65% (inactive); in that of `CCc1ccc(OCCCC(=O)Nc2cccc(C(=O)O)c2)cc1`, 39.6% (inactive); in that of `Cc1cccc(/C=C/C(=O)c2ccc(NC3=NCCCS3)cc2)c1`, 60.4% (active). For `CCCCOc1ccc(CSC2=NCCN2)cc1[N+](=O)[O-]`, the inhibition is 40.1% (inactive). In the case of `O=C(Nc1ccccc1)Nc1ccc(Br)cc1F` it was 73.9% (active); in that of `CCCc1nn(C)c(C(=O)Nc2cccc(C)c2)c1Cl`, 65.5% (active); in that of `O=C(CN1CCOCC1)Nc1ccccc1Sc1ccc(Cl)cc1`, 28.6% (inactive). For `CCn1c(SCC(=O)Nc2ccc3c(c2)OCO3)nnc1-c1cnccn1` the value was 30.1% (inactive); for `O=C1C(Nc2ccccc2)=C/C(=N/S(=O)(=O)c2cccs2)c2ccccc21`, 89.7% (active); for `COc1ccc(OCC(O)Cn2c(=N)n(Cc3ccccc3)c3ccccc32)cc1` (stereo not drawn), 27.6% (inactive). Regarding `CCc1ccc(C(=O)NC(CC(C)C)C(=O)O)cc1` (stereo not drawn), the inhibition was 46.8% (inactive). In the case of `COc1ccc2[nH]c(C)c(CCNC(=S)Nc3cc(C)cc(C)c3)c2c1` it was 17% (inactive); in that of `NC(C(=O)O)C1CC(Cl)=NO1` (stereo not drawn), 59.1% (active); in that of `Clc1ccc(Nc2ccc(NCc3ccccc3)nn2)cc1`, 85.7% (active). In the case of `Cc1c(-c2ccccc2)[n+](=O)c2c(n1[O-])CCC2`, the inhibition is -7.75% (inactive). `CC(C)Cc1nnc(NC(=O)CSc2nc(N)cc(=O)[nH]2)s1`: the inhibition was 25.6% (inactive).

Regarding `CSc1cc(N2CCOCC2)nc(-c2ccccc2Cl)n1`, the inhibition was 74.1% (active). In the case of `COc1ccc2c(c1)C1=NN(/C(C)=C/C(C)=O)C(c3ccc(F)cc3)C1CC2` (stereo not drawn) it was 45.9% (inactive).

In the case of `CC(C)CC(=O)c1c[nH]c(C(=O)NCc2cccs2)c1`, the inhibition is 38.2% (inactive). Turning to `CC(=O)N1CCCc2cc(S(=O)(=O)N3CCc4ccccc4C3)ccc21`, the inhibition is 45.2% (inactive). `O=C(CN(Cc1ccccc1)S(=O)(=O)c1ccc(S(=O)(=O)N2CCOCC2)cc1)Nc1ccccc1`: the inhibition was 36.3% (inactive).

In the case of `O=C(Nc1cccc(F)c1)c1ccc(CSc2ccccc2)o1`, the inhibition was 37.5% (inactive). In the case of `O=C(Nc1ccc2nc3n(c(=O)c2c1)CCCC3)c1cc([N+](=O)[O-])ccc1F` it was 79.8% (active). In the case of `COc1ccc(CNC(=O)CCNS(=O)(=O)c2ccc(C)cc2)cc1` it was 43.1% (inactive); in that of `COC(=O)c1ccccc1NC(=O)N1CCN(C/C=C/c2ccccc2)CC1`, 42.6% (inactive); in that of `CCOC(=O)C1C(=O)Oc2ccc3ccccc3c2C1C1CCOC1=O` (stereo not drawn), 32.4% (inactive). For `Cc1cccc2sc(N(CCCN(C)C)C(=O)c3sc4ccccc4c3Cl)nc12` the value was 63.2% (active). Turning to `O=CC1=C(c2ccccc2)Oc2ccccc2O1`, the inhibition was 93.3% (active). For `Cc1ccc(C(=O)NCCCNc2ccc(C(F)(F)F)cc2[N+](=O)[O-])cc1` the value was 46.6% (inactive); for `CC(C)NC(=O)c1ccc(COCC(F)(F)F)cc1`, 36.5% (inactive); for `Clc1ccc(OCCCNCc2ccccc2)c2ccccc12`, 53.2% (active). For `CSc1ccc(/C=C/C(=O)c2ccc(O)cc2)cc1` the value was 81.2% (active). In the case of `Cc1cccc(Oc2nc(CN3CCOCC3)nc3sc4c(c23)CCCC4)c1` it was 75.2% (active); in that of `Cc1ccc(-n2nnnc2C(Cl)c2nnnn2-c2ccc(C)cc2)cc1`, 40.1% (inactive). Take `c1ccc(-c2noc(-c3ccccc3-c3ccccc3)n2)cc1`: the inhibition is 23.6% (inactive).

Turning to `S=C(NCCCc1ccccc1)Nc1ccc(Cl)cc1`, the inhibition was 95.5% (active). `O=c1sc(Nc2ccccc2)nc2ccsc12`: the inhibition was 77.2% (active).

For the molecule `c1ccc2c(Nc3nc(N4CCOCC4)c4ccccc4n3)cccc2c1`, the inhibition was 95% (active). As to `Cc1ccc2oc(-c3ccc(NC(=O)c4cccnc4)cc3)nc2c1`, the inhibition is 46.7% (inactive). In the case of `O=C(NC(N1CCOCC1)C(Cl)(Cl)Cl)c1ccc(Br)cc1` (stereo not drawn) it was -14.2% (inactive).

`C=CCNC(=O)/C(C#N)=C/c1c(C)nn(-c2ccccc2)c1Cl`: the inhibition is 69.8% (active). For `O=[N+]([O-])c1cc(Cc2ccccc2)cc(C=Nc2ccc(N3CCOCC3)cc2)c1O` the value was 51.5% (active); for `N/C(Cc1ccc(Cl)cc1)=N\OC(=O)C1CCCCC1`, 47.5% (inactive). Turning to `COC1=C(N)C(=O)c2nc(-c3nc(C(=O)O)c(C)c(-c4ccc(OC)c(OC)c4O)c3N)ccc2C1=O`, the inhibition is 29.4% (inactive). Turning to `O=C(CC1Sc2ncnn2C1=O)Nc1ccc(Br)cc1` (stereo not drawn), the inhibition was 33.6% (inactive). In the case of `O=C(Nc1nc(-c2ccccn2)cs1)c1ccc(Cl)s1`, the inhibition is 46.2% (inactive). In the case of `CCCSc1ccc2nc(-c3ccccc3)cn2c1` it was 88.8% (active); in that of `CCOC(=O)c1cccnc1SCC(=O)NCc1ccccc1`, 54.2% (active). Regarding `CCOc1ccc2nc(SC3CC(=O)N(c4cccc(OC)c4)C3=O)sc2c1` (stereo not drawn), the inhibition was 85% (active). For `OCCN(CCO)c1ncnc2c1oc1ccc(Br)cc12` the value was 29.6% (inactive).

Take `CN(c1ccccc1)c1ccc(/C=C/[N+](=O)[O-])cc1`: the inhibition was 96.7% (active). For `Cc1ccc(/C(N)=N/OC(=O)c2ccc3c(c2)OCO3)cc1` the value was 86.8% (active); for `CCN(CCO)Cc1csc2ccc(Br)cc12`, 55.5% (active).

For the molecule `O=C(COC(=O)CCC1CCCCC1)Nc1ccc(OC(F)F)cc1`, the inhibition is 23.5% (inactive). For `COc1ccc(OCC#CCNC(C)(C)C)cc1` the value was 30.3% (inactive); for `Cc1ccc(Oc2ccccc2/C=N/O)cc1`, 51.9% (active). `CC(C)OCCCNC(=O)c1cc2c(=O)n(C)c3ccccc3c2n1C`: the inhibition is 30.8% (inactive). Consider `CCOC(=O)C[N+](CC)(CC)CC#Cc1ccccc1`, for which the inhibition is 5.45% (inactive).

Take `CC1CCCCN1S(=O)(=O)c1cnc(Cl)c(Br)c1` (stereo not drawn): the inhibition was 59.8% (active). In the case of `Cc1cc(C)cc(Cn2ncc(Cl)c(Cl)c2=O)c1` it was 57.6% (active). As for `N=c1ccn(Cc2ccc(Cl)cc2Cl)cc1`, the inhibition was 38% (inactive). In the case of `CC(NC(=O)/C(C#N)=C/c1ccc(Cl)c([N+](=O)[O-])c1)c1ccccc1` (stereo not drawn) it was 62.2% (active); in that of `c1ccc(-c2cccc(-c3ccccn3)n2)nc1`, 97.2% (active); in that of `O=C(Cc1ccc([N+](=O)[O-])cc1)c1ccc(O)cc1O`, 49.1% (inactive). For `COc1ccc(Cc2ccc(OC)c(N)c2)cc1N` the value was 53.1% (active); for `O=C(Nc1ccc2nc3ccccc3nc2c1)c1ccccc1`, 90.7% (active); for `CC1(C)CC(=O)c2c(-c3cccs3)n[nH]c2C1`, 44.1% (inactive). In the case of `CN1/C(=C\C(=O)c2cccs2)C(C)(C)c2ccccc21` it was 40% (inactive); in that of `Cc1ccccc1OCCCSc1nc2ccccc2[nH]1`, 75% (active); in that of `c1csc(CNc2nc3ccccc3n2CCN2CCOCC2)c1`, 35.6% (inactive). For the molecule `N#Cc1cnn(-c2ncnc3sc4c(c23)CCCC4)c1N`, the inhibition is 37.2% (inactive).

As to `CCOC(=O)COc1ccccc1/C=C\[N+](=O)[O-]`, the inhibition was 101% (active). In the case of `O=C(NCC1CCCO1)C(c1cccs1)N(Cc1cccs1)C(=O)Cn1nnc(-c2cccs2)n1` (stereo not drawn) it was 39.1% (inactive); in that of `CCOC(=O)c1c(-c2ccccc2)nc2ccccn12`, 99.1% (active). For `C1CCC(C(CC2CCCCN2)C2CCCCC2)CC1` (stereo not drawn) the value was 39.9% (inactive); for `O=C1C=CC(=O)N1c1ccc(OC(F)F)cc1`, 71% (active); for `CCC1(CC)Cc2ccccc2C(Nc2c(C)n(C)n(-c3ccccc3)c2=O)=N1`, 18.9% (inactive).

In the case of `Cc1ccc(-c2csc(NC(=O)c3ccc(F)cc3)c2C(=O)O)cc1`, the inhibition is 93.8% (active). As to `COc1cc(Cc2cnc(N)nc2N)cc(OC)c1OC`, the inhibition was 14.2% (inactive). In the case of `COC(=O)c1ccccc1SC1CC(=O)N(c2ccccc2)C1=O` (stereo not drawn) it was 49.2% (inactive); in that of `Cc1cccc(C(=O)NCc2ccc(S(N)(=O)=O)cc2)c1[N+](=O)[O-]`, 30.2% (inactive); in that of `COc1cc(C)ccc1OCCOCCOc1ccc([N+](=O)[O-])cc1`, 65.2% (active). As to `O=C(/C=C\Nc1cccc(F)c1)c1cccs1`, the inhibition was 47.2% (inactive). In the case of `Cc1ccc(/C(N)=N/OC(=O)c2ccc(Cl)cc2Cl)cc1` it was 46.2% (inactive); in that of `COc1cc(C2SCC(=O)N2CCCN(C)C)cc(OC)c1OC` (stereo not drawn), 23.1% (inactive); in that of `CCOc1cc(CNCc2ccncc2)cc(Br)c1OCc1ccc(F)cc1`, 67.8% (active). `Cc1ccc2occ(C(=O)c3ccco3)c(=O)c2c1`: the inhibition is 84% (active).

For `Cc1ccccc1OCC(=O)Nc1cccc(N(C)S(C)(=O)=O)c1`, the inhibition is 34.6% (inactive). For `Cc1cccc2sc(N(CCCN(C)C)C(=O)CCS(=O)(=O)c3ccccc3)nc12` the value was 71.3% (active); for `CCCCNC(=O)COC(=O)c1ccc(Cl)c(S(N)(=O)=O)c1`, 37.4% (inactive); for `Cc1cc(/C=C2/SC(=S)N(c3ccc([N+](=O)[O-])cc3)C2=O)c(C)n1-c1cccnc1`, 37.3% (inactive). For `O=C(N/N=C/c1ccc2nccnc2c1)c1ccccc1O`, the inhibition is 36% (inactive). In the case of `CC1=C(OC(=O)c2ccc(Br)cc2)C(C)(C)C(c2ccccc2)OC1=O` (stereo not drawn) it was 22% (inactive); in that of `O=c1c2c(C(F)(F)F)cc(C(F)(F)F)nc2[nH]n1-c1ccccc1`, 33% (inactive); in that of `CCSc1ncc(/C=N/Nc2ccccc2)n1C`, 75.3% (active).

Take `Cc1nc2c(=O)n(C)c(=O)n(C)c2nc1Cl`: the inhibition is 25.6% (inactive). In the case of `Cc1ccc(OCCCCN2CCCCC2)c(Br)c1` it was 62.1% (active).
